# From PubChem BioAssay (EPA / NIEHS)
# Results filed as inconclusive are left out. Calls of active or inactive are those of the source. The calls were made as follows, unless noted: active = hit-call score of the fitted dose curve at least 0.9, where 1 is the maximum; inactive = score below 0.9.
# Experiments:
# [1] = target: Nuclear respiratory factor 1 (Homo sapiens) (UniProt Q16656); assay: ATG_NRF1_CIS: Attagene CIS-FACTORIAL HepG2 Assay for human Nuclear Respiratory Factor 1 (NRF1) Orphan Gene (AID 2282987); details: HepG2 NRF1 cis-element reporter, Attagene multiplex; actives raise or lower the signal
# How it was run: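 Reporter mRNA induction or loss in HepG2 cells after 24 h dosing; cis-regulated reporter constructs report endogenous transcription-factor activity. Quantified by RT-PCR/capillary electrophoresis fluorescence, DMSO-referenced.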
# [2] = ATG_NFI_CIS: Attagene CIS-FACTORIAL HepG2 Assay for human Nuclear Factor I (NFI) (AID 2282989); details: HepG2 cis-regulatory reporter, NFI response element transcription; actives raise or lower the signal
# How it was run: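 Transfected HepG2 liver cells, exposed 24 h, supplied total RNA for oligo(dT) reverse transcription and reporter-specific PCR. Labelled, HpaI-cut fragments were sized by capillary electrophoresis; DMSO set the baseline for bidirectional fitting.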
# [3] = ATG_NF_kB_CIS: Attagene CIS-FACTORIAL HepG2 Assay for human Nuclear Factor Kappa B (NF-kB) (AID 2282991); details: HepG2 Attagene cis-factorial NF-kB reporter mRNA; actives raise or lower the signal
# How it was run: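 DMSO served as negative control and baseline for bidirectional curve fitting. Transiently transfected HepG2 cells were dosed for 24 h, then reporter transcripts were measured by RT-PCR with capillary electrophoresis detection.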
# [4] = ATG_NRF2_ARE_CIS: Attagene CIS-FACTORIAL HepG2 Assay for human Nuclear Factor Erythroid 2 Related Factor 2 (NFR2) response to Antioxidant Response Elements (ARE) (AID 2282992); details: HepG2 Attagene ARE/NRF2 reporter, transcription factor activity; actives raise or lower the signal
# How it was run: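 Using transiently transfected HepG2 cells exposed for 24 h, reporter mRNA levels were determined by RT-PCR with fluorescent primer extension and capillary electrophoresis, analysed for gain or loss of signal against DMSO.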
# [5] = ATG_Oct_MLP_CIS: Attagene CIS-FACTORIAL HepG2 Assay for human Octamer-Binding Transcription Factor (Oct) (AID 2282993); details: HepG2 Attagene cis-factorial Oct reporter, mRNA; actives raise or lower the signal
# How it was run: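 Using HepG2 cells bearing transfected cis-reporter constructs, mRNA induction was read after 24 h by fluorescent RT-PCR and capillary electrophoresis, with DMSO defining baseline for gain- or loss-of-signal fits.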
# [6] = target: Cellular tumor antigen p53 (Homo sapiens) (UniProt P04637); assay: ATG_p53_CIS: Attagene CIS-FACTORIAL HepG2 Assay for human p53 Transcription Factor (AID 2282994); details: HepG2 p53 cis-element reporter, Attagene mRNA; actives raise or lower the signal
# How it was run: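 In HepG2 cells, reporter transcription units under cis-regulatory promoters were transiently introduced. Following 24 h treatment, RNA was processed to labelled, digested cDNA fragments read by capillary electrophoresis; fitting was bidirectional versus DMSO.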
# [7] = target: human Peroxisome Proliferator-activated Receptor delta (PPARd), PPARD (gene 5467) (UniProt Q03181); assay: ATG_PPARd_TRANS: Attagene TRANS-FACTORIAL HepG2 Assay for human Peroxisome Proliferator-activated Receptor delta (PPARd) (AID 2283002; active = hit-call score of the fitted dose curve at least 0.9, where 1 is the maximum)
# How it was run: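 Measured quantity: GAL4-UAS reporter transcript induction in HepG2 after 24 h chemical dosing, with NR-Gal4 chimeras supplied by transient transfection. Detection by RT-PCR and capillary electrophoresis; upward fit against DMSO.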
# [8] = target: Peroxisome proliferator-activated receptor gamma (Homo sapiens) (UniProt P37231); assay: ATG_PPARg_TRANS: Attagene TRANS-FACTORIAL HepG2 Assay for human Peroxisome Proliferator-activated Receptor-gamma (PPARg) (AID 2283007; active = hit-call score of the fitted dose curve at least 0.9, where 1 is the maximum)
# How it was run: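 Chimeric NR-Gal4 transactivation is measured in transiently transfected HepG2 cells by reporter mRNA induction at 24 h. Detection uses RT-PCR with fluorescent labelling and capillary electrophoresis; DMSO defines baseline.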
# [9] = target: Nuclear receptor subfamily 1 group I member 2 (Homo sapiens) (UniProt O75469); assay: ATG_PXR_TRANS: Attagene TRANS-FACTORIAL HepG2 Assay for human Pregnane X Receptor (PXR) (AID 2283008; active = hit-call score of the fitted dose curve at least 0.9, where 1 is the maximum)
# How it was run: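 Multiplexed TRANS reporter panel in HepG2; this component tracks PXR-Gal4-driven reporter mRNA after 24 h dosing, measured by RT-PCR with capillary electrophoresis fluorescence, fitted against DMSO.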
# [10] = target: human RAR-related Orphan Receptor beta (RORb), RORB (gene 6096) (UniProt Q92753); assay: ATG_RORb_TRANS: Attagene TRANS-FACTORIAL HepG2 Assay for human RAR-related Orphan Receptor beta (RORb) (AID 2283010; active = hit-call score of the fitted dose curve at least 0.9, where 1 is the maximum)
# How it was run: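 Multiplexed transcription-factor reporter assay: HepG2 cells transiently carrying NR-Gal4/GAL4-UAS constructs, 24 h treatment, mRNA quantified by RT-PCR plus capillary electrophoresis fluorescence; activity scored as induction over DMSO.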
# [11] = target: human Retinoic Acid Receptor gamma (RARg), RARG (gene 5916) (UniProt P13631); assay: ATG_RARg_TRANS: Attagene TRANS-FACTORIAL HepG2 Assay for human Retinoic Acid Receptor gamma (RARg) (AID 2283009; active = hit-call score of the fitted dose curve at least 0.9, where 1 is the maximum)
# How it was run: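 Gain-of-signal relative to DMSO is reported from fluorescent capillary electrophoresis of RT-PCR reporter products. These came from HepG2 cells expressing transfected RARg-GAL4 chimeras with UAS reporters, harvested 24 h after dosing.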
# [12] = BSK_3C_TissueFactor: BioMAP Diversity Plus: 3C Assay for Tissue Factor Biomarker Activity (AID 2282997); details: BioMAP 3C HUVEC, tissue factor biomarker readout; actives raise or lower the signal
# How it was run: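 HUVEC, 3C system, 24 h post-dose; Tissue Factor by ELISA; bidirectional fit vs DMSO baseline.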
# [13] = BSK_3C_uPAR: BioMAP Diversity Plus: 3C Assay for Urokinase-type plasminogen activator receptor (uPAR) Biomarker Activity (AID 2282998); details: BioMAP 3C HUVEC, uPAR biomarker ELISA; actives raise or lower the signal
# How it was run: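 In this endothelial cell-based assay, human umbilical vein primary cells were treated with chemicals and harvested at 24 h. uPAR was quantified using ELISA, with gains or losses fitted relative to DMSO controls.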
# [14] = BSK_4H_Eotaxin3: BioMAP Diversity Plus: 4H Assay for Eotaxin 3 Biomarker Activity (AID 2283000); details: primary human endothelial cells (HUVEC); actives raise or lower the signal;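 as to outcome: CCL26 protein level quantified by ELISA in parallel with SRB cytotoxicity check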
# How it was run: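 Readout is Eotaxin-3 (CCL26) level by ELISA in primary human umbilical vein endothelial cells harvested 24 h after chemical exposure; activity fitted in both directions against DMSO control.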
# [15] = target: human Peroxisome Proliferator-activated Receptor alpha (PPARa), PPARA (gene 5465) (UniProt Q07869); assay: ATG_PPARa_TRANS: Attagene TRANS-FACTORIAL HepG2 Assay for human Peroxisome Proliferator-activated Receptor alpha (PPARa) (AID 2283001; active = hit-call score of the fitted dose curve at least 0.9, where 1 is the maximum;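 as to AC50: potency for gain of reporter signal over DMSO so agonist or activator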)
# How it was run: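 Exposure: 24 h, transiently transfected HepG2 cells. Endpoint: GAL4-UAS reporter mRNA, RT-PCR with capillary electrophoresis fluorescence. Baseline: DMSO; increases fitted.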
# [16] = read-out: Intercellular Adhesion Molecule 1 (ICAM1), ICAM1 (gene 3383); assay: BSK_3C_ICAM1: BioMAP Diversity Plus: 3C Assay for Intercellular Adhesion Molecule 1 (ICAM1) Biomarker Activity (AID 2283003); details: primary human endothelial cells (HUVEC); actives raise or lower the signal
# How it was run: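 Using DMSO as baseline, bidirectional curve fitting was applied to ICAM-1 ELISA signals from HUVEC in the 3C system, measured 24 h after compound addition.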
# [17] = BSK_3C_Proliferation: Cell Proliferation Assessment in the BioMAP Diversity Plus: 3C Assay (AID 2283006); details: primary human endothelial cells (HUVEC);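 as to AC50: potency may reflect either rise or fall in cell number versus DMSO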
# How it was run: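 Measured here: sulforhodamine B (0.1%) staining of TCA-fixed sub-confluent umbilical vein endothelial cultures 48 h post-dosing, absorbance 560 nm. DMSO served as negative control and baseline; both signal gain and loss were modelled.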
# [18] = target: Myc proto-oncogene protein (Homo sapiens) (UniProt P01106); assay: ATG_Myc_CIS: Attagene CIS-FACTORIAL HepG2 Assay for human Myelocytomatosis (Myc) Proto-Oncogene Transcription Factor (AID 2282990); details: HepG2, Attagene cis-reporter transcription factor activity; actives raise or lower the signal
# How it was run: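 DMSO-normalised, bidirectionally fitted reporter mRNA signal. HepG2 cells transfected with cis reporter constructs, treated 24 h; transcripts detected by RT-PCR, 6-FAM primer extension and CE.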
# [19] = target: Retinoic acid receptor alpha (Homo sapiens) (UniProt P10276); assay: ATG_RARa_TRANS: Attagene TRANS-FACTORIAL HepG2 Assay for human Retinoic Acid Receptor alpha (RARa) (AID 2283005; active = hit-call score of the fitted dose curve at least 0.9, where 1 is the maximum)
# How it was run: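 HepG2 cells transiently transfected with multiple reporter units expressing chimeric RARα-GAL4 fusion, with GAL4-UAS-driven reporters. After 24 h compound exposure, reporter mRNA induction quantified by RT-PCR and capillary electrophoresis with fluorescent labeling; gain-of-signal fitted relative to DMSO control.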
# human Retinoic Acid Receptor gamma (RARg), RARG (gene 5916), sequence (P13631 whole entry, looked up, the tested form may be a part): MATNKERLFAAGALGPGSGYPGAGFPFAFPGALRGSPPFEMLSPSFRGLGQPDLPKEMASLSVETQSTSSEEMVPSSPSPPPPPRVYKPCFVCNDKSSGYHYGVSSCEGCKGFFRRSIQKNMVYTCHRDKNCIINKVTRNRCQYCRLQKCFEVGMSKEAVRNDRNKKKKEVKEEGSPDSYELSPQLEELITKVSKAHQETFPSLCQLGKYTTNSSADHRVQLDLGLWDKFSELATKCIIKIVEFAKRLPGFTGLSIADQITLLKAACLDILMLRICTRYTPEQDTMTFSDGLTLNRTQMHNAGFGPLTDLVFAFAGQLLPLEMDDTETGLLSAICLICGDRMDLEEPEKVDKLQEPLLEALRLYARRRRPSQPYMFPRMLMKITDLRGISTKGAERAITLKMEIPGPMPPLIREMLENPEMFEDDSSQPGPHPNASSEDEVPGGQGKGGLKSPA
# Peroxisome proliferator-activated receptor gamma (Homo sapiens), sequence (P37231 whole entry, looked up, the tested form may be a part): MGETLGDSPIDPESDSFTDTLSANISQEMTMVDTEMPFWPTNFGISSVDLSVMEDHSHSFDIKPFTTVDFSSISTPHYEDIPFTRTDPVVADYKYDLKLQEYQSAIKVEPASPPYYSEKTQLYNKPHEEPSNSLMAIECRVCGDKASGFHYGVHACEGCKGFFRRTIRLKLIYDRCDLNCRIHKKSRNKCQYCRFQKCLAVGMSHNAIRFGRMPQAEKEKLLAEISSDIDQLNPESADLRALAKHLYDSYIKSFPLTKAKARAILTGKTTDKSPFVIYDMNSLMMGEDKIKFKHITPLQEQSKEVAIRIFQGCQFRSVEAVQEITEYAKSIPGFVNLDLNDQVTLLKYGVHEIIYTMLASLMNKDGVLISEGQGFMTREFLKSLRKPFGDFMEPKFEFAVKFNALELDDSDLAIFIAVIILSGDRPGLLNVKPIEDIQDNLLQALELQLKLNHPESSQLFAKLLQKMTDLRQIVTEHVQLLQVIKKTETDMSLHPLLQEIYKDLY
# Nuclear respiratory factor 1 (Homo sapiens), sequence (Q16656 whole entry, looked up): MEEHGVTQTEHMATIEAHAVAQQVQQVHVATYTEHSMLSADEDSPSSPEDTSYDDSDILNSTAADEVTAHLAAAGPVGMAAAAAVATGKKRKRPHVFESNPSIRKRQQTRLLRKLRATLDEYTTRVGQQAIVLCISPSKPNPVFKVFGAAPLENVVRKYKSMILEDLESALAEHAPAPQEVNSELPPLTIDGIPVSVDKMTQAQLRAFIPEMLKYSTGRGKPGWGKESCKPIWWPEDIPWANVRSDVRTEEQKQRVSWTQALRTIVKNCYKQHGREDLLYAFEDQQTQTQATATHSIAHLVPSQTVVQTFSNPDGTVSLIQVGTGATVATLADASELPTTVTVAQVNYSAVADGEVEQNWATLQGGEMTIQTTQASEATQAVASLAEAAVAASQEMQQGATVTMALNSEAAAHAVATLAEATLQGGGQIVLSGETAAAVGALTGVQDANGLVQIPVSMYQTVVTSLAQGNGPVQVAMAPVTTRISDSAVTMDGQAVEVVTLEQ
# Nuclear receptor subfamily 1 group I member 2 (Homo sapiens), sequence (O75469 whole entry, looked up, the tested form may be a part): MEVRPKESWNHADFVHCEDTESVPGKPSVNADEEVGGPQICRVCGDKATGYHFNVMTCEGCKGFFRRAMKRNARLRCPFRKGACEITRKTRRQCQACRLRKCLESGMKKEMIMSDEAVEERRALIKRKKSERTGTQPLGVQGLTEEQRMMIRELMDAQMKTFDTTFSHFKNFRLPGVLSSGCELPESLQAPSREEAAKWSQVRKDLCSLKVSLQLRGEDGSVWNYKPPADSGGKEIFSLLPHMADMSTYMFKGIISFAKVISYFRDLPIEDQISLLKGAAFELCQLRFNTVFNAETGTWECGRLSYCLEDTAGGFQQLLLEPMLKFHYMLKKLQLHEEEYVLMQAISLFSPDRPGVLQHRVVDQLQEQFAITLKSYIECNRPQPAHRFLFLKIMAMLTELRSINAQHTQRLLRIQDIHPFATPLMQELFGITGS
# human Peroxisome Proliferator-activated Receptor alpha (PPARa), PPARA (gene 5465), sequence (Q07869 whole entry, looked up, the tested form may be a part): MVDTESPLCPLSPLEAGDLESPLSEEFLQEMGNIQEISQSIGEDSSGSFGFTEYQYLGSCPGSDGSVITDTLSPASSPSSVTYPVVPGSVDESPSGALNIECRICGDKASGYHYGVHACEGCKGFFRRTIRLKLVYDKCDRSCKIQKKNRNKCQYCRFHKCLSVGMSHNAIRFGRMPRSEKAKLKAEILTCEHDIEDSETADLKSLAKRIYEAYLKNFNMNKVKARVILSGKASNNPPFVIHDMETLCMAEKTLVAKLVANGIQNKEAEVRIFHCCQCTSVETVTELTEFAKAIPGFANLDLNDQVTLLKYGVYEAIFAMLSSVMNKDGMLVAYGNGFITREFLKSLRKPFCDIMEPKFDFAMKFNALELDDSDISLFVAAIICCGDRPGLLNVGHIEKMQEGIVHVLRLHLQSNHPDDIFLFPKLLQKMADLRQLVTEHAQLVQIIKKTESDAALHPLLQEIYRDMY
# human RAR-related Orphan Receptor beta (RORb), RORB (gene 6096), sequence (Q92753 whole entry, looked up, the tested form may be a part): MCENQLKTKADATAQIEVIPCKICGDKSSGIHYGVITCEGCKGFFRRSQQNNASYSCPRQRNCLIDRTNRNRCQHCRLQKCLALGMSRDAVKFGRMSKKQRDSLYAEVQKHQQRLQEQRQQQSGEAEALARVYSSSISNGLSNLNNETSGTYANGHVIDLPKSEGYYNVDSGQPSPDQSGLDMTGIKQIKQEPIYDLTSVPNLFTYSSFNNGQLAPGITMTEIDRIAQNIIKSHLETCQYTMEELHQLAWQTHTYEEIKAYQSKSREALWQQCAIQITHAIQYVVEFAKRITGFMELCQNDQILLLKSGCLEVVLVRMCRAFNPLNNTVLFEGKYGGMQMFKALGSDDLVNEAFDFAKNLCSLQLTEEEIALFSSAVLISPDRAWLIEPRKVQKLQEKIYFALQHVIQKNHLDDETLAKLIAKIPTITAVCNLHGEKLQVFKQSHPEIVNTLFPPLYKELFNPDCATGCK
# Myc proto-oncogene protein (Homo sapiens), sequence (P01106 whole entry, looked up): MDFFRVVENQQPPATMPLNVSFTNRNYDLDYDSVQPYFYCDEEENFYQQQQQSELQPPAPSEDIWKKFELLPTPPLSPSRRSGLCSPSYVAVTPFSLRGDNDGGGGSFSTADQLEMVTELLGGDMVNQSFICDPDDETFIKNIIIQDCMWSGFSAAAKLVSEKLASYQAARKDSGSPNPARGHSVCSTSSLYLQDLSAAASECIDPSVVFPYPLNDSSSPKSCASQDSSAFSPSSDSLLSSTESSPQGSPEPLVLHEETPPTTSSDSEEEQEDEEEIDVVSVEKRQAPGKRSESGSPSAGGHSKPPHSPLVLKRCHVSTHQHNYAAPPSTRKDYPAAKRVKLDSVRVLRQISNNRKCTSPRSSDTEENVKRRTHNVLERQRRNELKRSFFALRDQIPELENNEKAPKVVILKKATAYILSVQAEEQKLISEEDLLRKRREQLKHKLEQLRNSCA
# Cellular tumor antigen p53 (Homo sapiens), sequence (P04637 whole entry, looked up, the tested form may be a part): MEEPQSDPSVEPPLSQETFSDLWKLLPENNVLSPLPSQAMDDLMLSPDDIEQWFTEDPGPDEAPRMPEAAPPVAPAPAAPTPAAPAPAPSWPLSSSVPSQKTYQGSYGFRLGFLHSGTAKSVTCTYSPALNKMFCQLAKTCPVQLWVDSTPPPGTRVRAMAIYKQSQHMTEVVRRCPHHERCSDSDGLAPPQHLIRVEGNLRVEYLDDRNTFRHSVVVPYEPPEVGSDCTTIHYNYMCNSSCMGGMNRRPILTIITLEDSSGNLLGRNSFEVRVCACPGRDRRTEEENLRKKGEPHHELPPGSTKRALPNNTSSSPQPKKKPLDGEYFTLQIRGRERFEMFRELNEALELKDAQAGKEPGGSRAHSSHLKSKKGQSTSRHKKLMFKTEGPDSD
# human Peroxisome Proliferator-activated Receptor delta (PPARd), PPARD (gene 5467), sequence (Q03181 whole entry, looked up, the tested form may be a part): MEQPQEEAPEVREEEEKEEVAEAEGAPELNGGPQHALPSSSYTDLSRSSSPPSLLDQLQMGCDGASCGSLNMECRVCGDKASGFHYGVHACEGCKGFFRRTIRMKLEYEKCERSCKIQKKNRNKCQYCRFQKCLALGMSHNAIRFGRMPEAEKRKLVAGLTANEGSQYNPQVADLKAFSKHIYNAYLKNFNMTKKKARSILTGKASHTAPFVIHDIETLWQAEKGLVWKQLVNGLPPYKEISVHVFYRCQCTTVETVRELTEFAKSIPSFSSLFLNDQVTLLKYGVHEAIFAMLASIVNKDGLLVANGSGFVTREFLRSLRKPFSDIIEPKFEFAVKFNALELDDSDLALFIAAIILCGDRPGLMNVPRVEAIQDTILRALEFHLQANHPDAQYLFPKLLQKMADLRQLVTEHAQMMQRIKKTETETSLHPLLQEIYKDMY
# Retinoic acid receptor alpha (Homo sapiens), sequence (P10276 whole entry, looked up, the tested form may be a part): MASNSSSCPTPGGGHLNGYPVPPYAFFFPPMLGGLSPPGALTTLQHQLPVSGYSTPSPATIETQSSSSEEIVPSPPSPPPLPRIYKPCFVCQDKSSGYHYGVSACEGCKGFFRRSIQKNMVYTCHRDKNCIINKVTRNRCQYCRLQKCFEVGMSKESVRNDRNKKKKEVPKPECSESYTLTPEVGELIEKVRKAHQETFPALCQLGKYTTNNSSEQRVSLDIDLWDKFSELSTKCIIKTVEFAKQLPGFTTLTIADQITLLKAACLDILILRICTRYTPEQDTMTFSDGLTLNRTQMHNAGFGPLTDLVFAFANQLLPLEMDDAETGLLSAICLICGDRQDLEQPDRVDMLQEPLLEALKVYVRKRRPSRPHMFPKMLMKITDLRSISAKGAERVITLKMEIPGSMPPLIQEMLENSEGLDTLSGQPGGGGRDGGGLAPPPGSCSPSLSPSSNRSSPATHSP
smiles,measurement,setting,value
OC[C@H]1O[C@@H](O[C@H]2[C@H](O)[C@@H](O)[C@H](O)O[C@@H]2CO)[C@H](O)[C@@H](O)[C@H]1O,outcome,[1],inactive
same,outcome,[2],inactive
same,outcome,[3],inactive
same,outcome,[4],inactive
same,outcome,[5],inactive
same,outcome,[6],inactive
same,outcome,[7],inactive
same,outcome,[8],inactive
same,outcome,[9],inactive
same,outcome,[10],inactive
O=C(O)c1ccco1,outcome,[1],inactive
same,outcome,[2],inactive
same,outcome,[4],inactive
same,outcome,[5],inactive
same,outcome,[6],inactive
same,outcome,[9],inactive
CC(O)CN (configuration not stated),outcome,[1],inactive
same,outcome,[2],inactive
same,outcome,[3],inactive
same,outcome,[4],inactive
same,outcome,[5],inactive
same,outcome,[8],inactive
same,outcome,[9],inactive
same,outcome,[11],inactive
same,outcome,[10],inactive
OCCN1CCOCC1,outcome,[1],inactive
same,outcome,[2],inactive
same,outcome,[3],inactive
same,outcome,[4],inactive
same,outcome,[5],inactive
same,outcome,[12],inactive
same,outcome,[13],inactive
same,outcome,[14],inactive
same,outcome,[15],inactive
same,outcome,[7],inactive
same,outcome,[16],inactive
same,outcome,[17],inactive
same,outcome,[11],inactive
CC(=N[Si](C)(C)C)O[Si](C)(C)C,outcome,[1],inactive
same,outcome,[18],inactive
same,outcome,[3],inactive
same,outcome,[4],inactive
same,outcome,[5],inactive
same,outcome,[6],inactive
same,outcome,[15],inactive
same,outcome,[7],inactive
same,outcome,[10],inactive
CCCCCCCCCCCCOCCOS(=O)(=O)O,outcome,[1],inactive
same,outcome,[2],inactive
same,outcome,[3],inactive
same,outcome,[5],inactive
same,outcome,[6],inactive
same,AC50,[15],9.73 µM (active)
same,outcome,[7],inactive
same,AC50,[8],18.7 µM (active)
CC(C)(C)c1cccc(O)c1,outcome,[1],inactive
same,outcome,[18],inactive
same,outcome,[3],inactive
same,outcome,[5],inactive
same,outcome,[6],inactive
same,outcome,[12],inactive
same,AC50,[13],0.016 µM (active)
same,outcome,[14],inactive
same,outcome,[15],inactive
same,outcome,[7],inactive
same,outcome,[16],inactive
same,outcome,[19],inactive
same,outcome,[17],inactive
same,AC50,[9],27.2 µM (active)
same,outcome,[11],inactive
CC(=O)c1cccnc1,outcome,[1],inactive
same,outcome,[2],inactive
same,outcome,[3],inactive
same,outcome,[4],inactive
same,outcome,[6],inactive
same,outcome,[15],inactive
COc1ccc2[nH]cc(CCNC(C)=O)c2c1,outcome,[1],inactive
same,outcome,[18],inactive
same,outcome,[3],inactive
same,outcome,[4],inactive
same,outcome,[5],inactive
same,outcome,[6],inactive
same,outcome,[7],inactive
same,outcome,[9],inactive
O=C(O)CS,outcome,[1],inactive
same,outcome,[2],inactive
same,outcome,[3],inactive
same,outcome,[4],inactive
same,outcome,[15],inactive
same,outcome,[9],inactive
same,outcome,[11],inactive
same,outcome,[10],inactive
CCCCCCCCOC(C)=O,outcome,[1],inactive
same,outcome,[18],inactive
same,outcome,[3],inactive
same,outcome,[4],inactive
same,outcome,[5],inactive
same,outcome,[6],inactive
same,outcome,[7],inactive
same,outcome,[8],inactive
C=C(C)C(=O)OCCN(C)C,outcome,[1],inactive
same,outcome,[2],inactive
same,outcome,[4],inactive
same,outcome,[5],inactive
same,outcome,[6],inactive
same,outcome,[15],inactive
same,outcome,[8],inactive
same,outcome,[11],inactive
c1ccc2scnc2c1,outcome,[1],inactive
same,outcome,[2],inactive
same,outcome,[3],inactive
same,AC50,[4],42.1 µM (active)
same,outcome,[5],inactive
same,outcome,[6],inactive
same,outcome,[15],inactive
same,outcome,[9],inactive
c1ccc(Sc2ccccc2)cc1,outcome,[1],inactive
same,outcome,[18],inactive
same,outcome,[3],inactive
same,outcome,[4],inactive
same,AC50,[12],33 µM (active)
same,AC50,[13],32 µM (active)
same,AC50,[14],30.7 µM (active)
same,outcome,[15],inactive
same,outcome,[16],inactive
same,AC50,[17],27.6 µM (active)
same,outcome,[9],inactive
